Source: PubChem BioAssay (Broad Institute)
SIRT5 block – SIRT5 desuccinylase inhibitors, primary screen, biochemical, fluorescence imaging, single point, set 5 | NAD-dependent protein deacylase sirtuin-5, mitochondrial (Homo sapiens), Q9NXA8 | Purified SirT5, succinyl-peptide AMC, trypsin-coupled fluorescence | inhibition, % at 15 µM | 330,000 tested, 1.1% active | AID 652115, 2013; in the data active = inhibition above about 15%
Target sequence (Q9NXA8 whole entry, looked up): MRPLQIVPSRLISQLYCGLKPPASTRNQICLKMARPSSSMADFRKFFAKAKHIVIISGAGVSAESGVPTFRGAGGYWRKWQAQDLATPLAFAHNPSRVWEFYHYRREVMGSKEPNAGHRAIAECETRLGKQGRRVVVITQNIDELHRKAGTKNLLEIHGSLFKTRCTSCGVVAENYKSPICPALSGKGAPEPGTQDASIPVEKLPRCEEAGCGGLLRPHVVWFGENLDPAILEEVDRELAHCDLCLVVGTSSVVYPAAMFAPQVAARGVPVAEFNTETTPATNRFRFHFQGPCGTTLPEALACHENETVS
PfHsp90 yeast 2 – growth inhibition of PfHsp90-expressing yeast, primary screen, antimalarial PfHsp90 inhibitor project, S. cerevisiae, BacTiter-Glo luminescence, single point, set 2; BacTiter-Glo ATP, 48 h; yeast lacking PDR1 and PDR3 efflux regulators; inhibition, % at 9.4 µM; 310,000 tested, 0.32% active;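 active = every replicate shows inhibition above about 80%, whatever the replicate mean, limit read from the data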;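 also: 0% = DMSO neutral controls and 100% = 20 µM radicicol positive controls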
ARNT-TACC3 inh – disruptors of ARNT/TACC3 protein interaction, primary screen, biochemical, AlphaScreen, single concentration; AlphaScreen His-ARNT PAS-B/GST-TACC3 binding, luminescence; TACC3 fragment carries E629A point mutation; inhibition, % at 9.99 µM; 390,000 tested, 0.66% active;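 active = mean inhibition of replicates at least 50% and at least half of replicates each reaching 50%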;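 also: 0% = complete ARNT plus TACC3 wells and 100% = ARNT alone without TACC3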
CASP6 VEID inh – human caspase-6 inhibitors, primary screen, biochemical, VEID-R110 fluorescence, single point, set 2. P55212. AID 686996, 2013. purified caspase-6, Z-VEID-R110 cleavage fluorescence. 350,000 tested, 0.53% active. inhibition, % at 12.5 µM;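 active = mean inhibition across replicates at least about 35%, with every replicate also reaching that limit, limit read from the data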;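 also: 0% = median of neutral control wells and 100% = no fluorescence left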
Target sequence (P55212 24-179 limits assumed): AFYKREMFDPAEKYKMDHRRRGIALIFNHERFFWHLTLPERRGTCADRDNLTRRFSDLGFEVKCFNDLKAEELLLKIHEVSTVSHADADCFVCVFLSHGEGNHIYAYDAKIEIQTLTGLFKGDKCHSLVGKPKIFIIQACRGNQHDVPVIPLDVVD
Target sequence (P55212 194-293 limits assumed): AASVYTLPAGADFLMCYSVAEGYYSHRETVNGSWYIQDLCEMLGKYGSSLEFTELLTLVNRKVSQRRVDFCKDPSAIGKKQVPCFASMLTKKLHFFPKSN
NSD2 inh – NSD2 histone methyltransferase inhibitors, primary screen, biochemical, AlphaScreen, single concentration, set 2; Histone-lysine N-methyltransferase NSD2 (Homo sapiens), O96028; NSD2 peptide methylation, 120 min; inhibition, % at 12.5 µM; 310,000 tested, 0.54% active; in the data active = inhibition above about 50%
Active calls of the source: *; / = not tested or not shown; ! = not confirmed by another sample. Rows were chosen to be rich in hits. Some 2.1% of all compounds tested hit in one or more screens of this group.

SMILES | SIRT5 block | PfHsp90 yeast 2 | ARNT-TACC3 inh | CASP6 VEID inh | NSD2 inh
CO[C@H]1CN(C)C(=O)c2ccc(NC(=O)CC(F)(F)F)cc2OC[C@H](C)N(S(=O)(=O)c2cn(C)cn2)C[C@H]1C | -6 | / | -1 | -2 | /
C[C@@H]1CN([C@@H](C)CO)C(=O)c2cc(NC(=O)Nc3ccc4c(c3)OCO4)ccc2O[C@@H]1CN(C)Cc1ccc(C(F)(F)F)cc1 | 17* | / | 2 | 4 | /
Cc1noc(C)c1NC(=O)N(C)C[C@H]1Oc2c(NC(=O)Nc3cccc4ccccc34)cccc2C(=O)N([C@H](C)CO)C[C@H]1C | 0 | / | -6 | 0 | /
CC1CCCCC1NC(=O)/C(C#N)=C/c1ccccc1F (centres undefined) | 2 | 121* | / | -2 | -3
Cc1ccc(S(=O)(=O)N(C)C[C@@H]2Oc3ncc(C#Cc4ccc(C(F)(F)F)cc4)cc3C(=O)N([C@H](C)CO)C[C@@H]2C)cc1 | 25* | / | 9 | 3 | /
COc1ccc(/C=C/C(=O)NC(=S)NNC(=O)c2cnccn2)cc1 | 3 | 97* | 61* | -1 | 4
O=C1CC(N2CCSCC2)C(=O)N1c1cccc(Cl)c1 (centres undefined) | -5 | 15 | 4 | 44* | 1
COc1ccc(S(=O)(=O)Nc2cccc3c2O[C@H](CN(C)C(=O)Nc2ccc(F)cc2)[C@H](C)CN([C@@H](C)CO)C3=O)cc1 | 1 | / | -7 | -3 | /
CCOC(=O)N(C)C[C@@H]1OCc2ccccc2-c2ccccc2C(=O)N([C@@H](C)CO)C[C@H]1C | 25* | / | 5 | -2 | /
CCOc1ccc(/C=N/Nc2ccccn2)cc1OC | / | 12 | 10 | -3 | /
COc1ccccc1CNC(=O)C[C@@H]1C[C@@H]2c3cc(NC(=O)Cc4ccncc4)ccc3O[C@@H]2[C@H](CO)O1 | -2 | / | 41* | 0 | /
C[C@@H]1CN([C@@H](C)CO)S(=O)(=O)c2ccc(-c3cncnc3)cc2O[C@H]1CN(C)CC1CC1 | -4 | / | -4 | 1 | /
CO[C@@H]1CN(C)C(=O)c2ccc(NC(=O)NC(C)C)cc2OC[C@@H](C)N(C(=O)C2CCC2)C[C@H]1C | 0 | / | / | -1 | /
O=C(N/N=C/c1ccc([N+](=O)[O-])o1)C1CC1 | 10 | -5 | -1 | 42* | 5
C[C@H](CO)N1C[C@H](C)[C@@H](CN(C)C(=O)c2cc(-c3ccccc3)on2)OCc2cnnn2CCCC1=O | 1 | / | 1 | 2 | /
O=c1oc(-c2ccco2)nc2c1cnn2-c1ccccc1 | / | 0 | -7 | / | -3
COc1ccccc1NC(=O)CCCCCN1C(=O)c2cccc([N+](=O)[O-])c2C1=O | 1 | -8 | 0 | 1 | 1
COCCCNC(=O)/C(C#N)=C/c1ccc(OCC(=O)O)c(OC)c1 | 4 | -15 | 2 | 41* | 42
C[C@@H]1CCCCO[C@H](CN(C)C(=O)C2CCCCC2)[C@@H](C)CN([C@@H](C)CO)C(=O)c2cc(NS(=O)(=O)c3cn(C)cn3)ccc2O1 | 0 | / | 13 | 0 | /
C[C@@H]1CCCCO[C@@H](CN(C)S(=O)(=O)c2ccc(Cl)cc2)[C@H](C)CN([C@@H](C)CO)C(=O)c2cc(NC(=O)NC3CCCCC3)ccc2O1 | 7 | / | 5 | 0 | /
C[C@H]1CN([C@@H](C)CO)S(=O)(=O)c2ccc(C#Cc3ccc(F)cc3)cc2O[C@@H]1CN(C)C(=O)NC1CCCCC1 | 18* | / | 5 | -1 | /
COc1cccc(-c2ccc([C@H]3[C@@H](CO)N(C(=O)c4ccccn4)[C@H]3C#N)cc2)c1 | -23 | / | 25 | -3 | /
C[C@H](CO)N1C[C@H](C)[C@@H](CN(C)Cc2ccc(C(=O)O)cc2)Oc2ccc(NS(=O)(=O)c3ccc(Cl)cc3)cc2C1=O | 24* | / | -8 | 2 | /
C#Cc1ccc([C@@H]2C=C(C(=O)Nc3ccccc3)O[C@H](OCC)[C@H]2CCCO)cc1 | 6 | -16 | 0 | -1 | /
Cc1ccc(C(=O)C(SC(C)(C)C)n2cncn2)cc1 (centres undefined) | -8 | 83* | 0 | 0 | 0
SMILES | SIRT5 block | PfHsp90 yeast 2 | ARNT-TACC3 inh | CASP6 VEID inh | NSD2 inh
C[C@H]1CN([C@@H](C)CO)S(=O)(=O)c2ccc(C#CC3CC3)cc2O[C@H]1CN(C)C(=O)Cc1ccncc1 | 1 | / | -22 | -3 | /
O=C(C1CCCC1)N1C[C@H]2[C@@H](c3ccccc31)[C@H](CO)N2C(=O)Nc1cccc(F)c1 | 1 | / | 3 | -2 | /
O=C(CCNS(=O)(=O)c1ccc(Br)s1)NC1CCCC1 | 20* | / | 0 | 2 | /
Fc1ccc(CNC2CCN(Cc3ccccc3)CC2)cc1 | 21* | 8 | -29 | -18 | -1
C[C@H]1CN([C@@H](C)CO)C(=O)c2cccc(NS(=O)(=O)c3cn(C)cn3)c2O[C@H]1CN(C)Cc1ccc(Oc2ccccc2)cc1 | 29* | / | -2 | -1 | /
Oc1ccc(NCc2cccc(OCc3ccccc3)c2)cc1 | -2 | -11 | 34 | 5 | 13
CNC(=O)CN1C(=O)c2cccc3cccc1c23 | / | -24 | -4 | / | 1
COc1ccc(NC(=O)N[C@@H]2CC[C@@H](CCn3cc(-c4ccccc4F)nn3)O[C@@H]2CO)cc1 | 3 | / | -4 | -3 | /
C#CCOc1ccc(Br)cc1C(c1c(C)[nH][nH]c1=O)c1c(C)[nH][nH]c1=O | 4 | -9 | -6 | 2 | 41
CCN1CCN(c2cc(N3CCN(C(=O)c4ccco4)CC3)c3c4c(onc24)-c2ccccc2C3=O)CC1 | / | 18 | 43 | / | 44
Cc1cccc2sc(NC(=O)C3CC3)nc12 | 24* | 11 | -1 | 1 | -2
C/C=C/c1ccc([C@H]2[C@@H](CO)N(C(=O)NC(C)C)[C@H]2CNC(C)=O)cc1 | 3 | / | / | 1 | /
C/C(=N\Nc1nc2ccccc2s1)c1ccc(Br)s1 | -1 | 115* | / | -3 | /
O=C(C#Cc1ccccc1)c1ccc([N+](=O)[O-])cc1 | / | 101* | 1 | / | /
O=S(=O)(c1ccccc1)N1CC2(C1)[C@@H](c1ccccc1)[C@H](CO)N2CC1CC1 | 1 | / | / | -1 | /
C[C@@H]1CN([C@H](C)CO)C(=O)c2cc(NS(=O)(=O)c3cccs3)ccc2O[C@@H]1CN(C)Cc1ccc(Cl)c(Cl)c1 | 4 | / | -2 | 1 | /
